# PfHsp40 rescue = rescue of PfHsp40-mediated yeast toxicity. S. cerevisiae expressing PfHsp40, growth rescue, ATP luminescence. growth rescue, % at 12.5 µM. 340,000 compounds, 0.68% hits; in the data active = growth rescue above about 28%, passing the limit was not always enough;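 also: yeast W303a lacking pdr1 and pdr3 grown in galactose medium; growth measured after three days at 30 °C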
# Sa RN4220 lethal = S. aureus RN4220 growth inhibition. OD600, 16 h. inhibition, % (no concentration beside the values). 330,000 compounds, 0.33% hits; in the data active = inhibition above about 85%;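 also: plate controls were untreated cells for no effect and reference antibiotic for full effect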
# PrPC surface inh = cell surface PrPC inhibition, primary TR-FRET screen. TR-FRET read-out. inhibition, % at 13.8 µM. P04156. 370,000 compounds, 0.43% hits; in the data active = inhibition above about 24%; also: 0% = median of the test wells and 100% = reference compound wells
# DUSP3 inh = blocks human VHR1 dual specificity phosphatase. P51452. recombinant VHR phosphatase, pNPP absorbance. inhibition, % at 13.3 µM. 290,000 compounds, 0.52% hits; in the data active = inhibition above about 50%
# Target sequence (P51452 whole entry, looked up): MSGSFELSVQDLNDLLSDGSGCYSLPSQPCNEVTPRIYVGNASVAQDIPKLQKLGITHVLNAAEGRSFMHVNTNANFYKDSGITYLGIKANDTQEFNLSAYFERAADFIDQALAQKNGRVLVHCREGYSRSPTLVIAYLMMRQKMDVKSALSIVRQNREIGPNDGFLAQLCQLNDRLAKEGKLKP
# Sa ugtP lethal = kills S. aureus RN4220 lacking UgtP | S. aureus RN4220 ugtP deletion, OD600 growth, 16 h | growth inhibition, % (concentration not given with the values) | 330,000 compounds, 0.54% hits | AID 1259309; in the data active = growth inhibition above about 68%;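 also: plate controls were untreated wells for no effect and antibiotic for full effect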
# * = called active by the depositor; x = no result shown. Only some compounds are listed: those with a hit (about 1.8% of all), similar ones and a draw of the others.
SMILES,PfHsp40 rescue,Sa RN4220 lethal,PrPC surface inh,DUSP3 inh,Sa ugtP lethal
O=C(O)CSc1nc(-c2ccc(Cl)cc2)nc2c1oc1ccccc12,348*,23,-7,-14,34
Oc1ccc(Cl)cc1/C=C/c1ccc2cccc(O)c2n1,160*,15,-23,33,27
C=CCn1c(=O)c(C(=O)NCc2ccccc2)c(O)c2ccccc21,129*,3,4,14,25
O=[N+]([O-])c1ccc(O)c(/C=N/NC(=S)Nc2ccc(Cl)cc2Cl)c1,0,x,2,20,x
O=C(CC(=O)c1cc(Cl)ccc1O)c1ccccc1,6,100*,-3,8,100*
Cc1cc(C)cc(-n2nnn(C3CC(=NNC(N)=S)C4OCC3O4)c2=S)c1 (centres undefined),x,0,x,x,7
COc1ccc(C=NNC(=O)c2nc(Cl)c(Cl)c(N)c2Cl)cc1COc1ccccc1F,x,-8,x,x,-3
CCOC(=O)CC(=O)NN=Cc1c(N)n(C)c(=O)n(C)c1=O,x,3,x,x,1
N#CCC(Cc1ccccc1)N1CCC(O)CCC1=O (centres undefined),x,2,x,x,0
CCOc1ccc(C2C(=C(O)c3ccc(OC)c(OC)c3)C(=O)C(=O)N2c2cc(C)on2)cc1OC (centres undefined),x,3,x,x,-1
CCOC(=O)c1ccc(NC(=S)N(Cc2cccnc2)Cc2ccco2)cc1,389*,-5,4,6,-6
O=C(CCl)N(c1ccccc1)c1c[nH]c2ccccc12,8,91,-2,17,90*
CN(C)C(CNc1ccc(S(C)(=O)=O)cc1[N+](=O)[O-])Cc1ccccc1 (centres undefined),-1,4,-41,56*,5
O=c1[nH]c(-c2ccccc2)nn1-c1ccc(Br)cc1Br,35*,6,-3,5,1
CC(C)OCC1Cn2c(nc3c2c(=O)n(C)c(=O)n3C)O1 (centres undefined),0,5,9,12,6
CCCCN1C(Nc2ccccc2)=NCC1C (centres undefined),x,3,x,x,-7
N#CCCN(C(=O)Nc1ccccc1)c1ccccc1,66*,6,-6,4,11
O=C(ON=CC1=C(Cl)c2ccccc2CC1)c1ccc(F)cc1,x,0,x,x,-3
Cc1c(C(=O)N(CCO)Cc2ccccc2)oc2c(F)cccc12,0,5,9,56*,18
CC[C@@H](C(=O)[C@@H](C)[C@@H](O)[C@H](C)[C@@H]1O[C@@H]([C@@H](CC)C(=O)O)CC[C@@H]1C)[C@H]1O[C@]2(C=C[C@@H](O)[C@]3(CC[C@@](C)([C@H]4CC[C@](O)(CC)[C@H](C)O4)O3)O2)[C@H](C)C[C@@H]1C,220*,x,70*,x,x
CC(=NNC(=S)Nc1ccc(C)cc1)c1ccccn1,0,x,12,x,x
CCOC(=O)c1ccc(NC(=O)CC2Sc3ncnn3C2=O)cc1 (centres undefined),42*,12,-3,-22,16
CCN1CCSc2ccc(C(=O)NCc3ccc(OC(C)C)cc3)cc21,0,-14,6,53*,5
CCCc1cc(-n2ccnc2)n2c(nc3ccccc32)c1C#N,-2,7,-5,-5,27
NC(=NOC(=O)c1cccc(Br)c1)c1ccc([N+](=O)[O-])cc1,x,4,x,x,4
SMILES,PfHsp40 rescue,Sa RN4220 lethal,PrPC surface inh,DUSP3 inh,Sa ugtP lethal
CC1CN(C(C)CO)C(=O)c2cc(NC(=O)C3CC3)ccc2OC1CN(C)S(C)(=O)=O (centres undefined),x,6,x,x,-1
CCOC(=O)c1sc(NC(=O)c2cccnc2)c(C#N)c1C,-1,74,2,7,85*
C=C(C)COc1ccc(-c2[nH]ncc2-c2ccccc2)c(O)c1,519*,-16,-4,16,84*
Cc1ccc(-n2c(SCC(=O)N3CC(=O)Nc4ccccc43)nc3ccccc3c2=O)cc1,1,-10,7,5,-3
CCCOc1ccc(C(=O)ON=C(CC)c2ccc(C)cc2)cc1,x,-2,x,x,93*
OCC1(CCc2ccccc2)CCN(C/C=C/c2ccccc2)CC1,1,-6,0,56*,-3
CC(C)(C)c1ccc(CNc2cc(N3CCOCC3)ccc2[N+](=O)[O-])cc1,2,-4,2,17,92*
O=C(Nc1ccc([N+](=O)[O-])cc1)Nc1nc(-c2ccc(Cl)s2)cs1,0,97*,12,-4,97*
O=C(NCCC1CCCC1)C1CCC(=O)N(CCCN2CCCC2=O)C1 (centres undefined),0,6,2,9,11
Cc1ccc(NC(=S)NN=Cc2c(C)[nH]c3ccccc23)cc1,x,92*,x,x,88*
CCOC(=O)N1CCN(S(=O)(=O)N2CCCC(C(=O)NCCc3ccc(OCC)c(OCC)c3)C2)CC1 (centres undefined),1,0,2,57*,2
C/C(=N\NC(=S)NCCc1ccccc1)c1ccc(C)cc1,30*,x,-5,0,x
Oc1cccc2ccc(/C=C/c3ccccc3Br)nc12,1,90*,-14,-26,92*
CN1CCC(N(C)c2ncnc3ccc(Br)cc23)CC1,-1,3,12,-12,9
O=C(N/N=C/c1c(O)n(Cc2ccccc2)c(=O)c2ccccc12)c1cccnc1,431*,51,-1,37,7
O=C(NN=Cc1ccncc1)c1ccccc1,x,2,x,x,8
O=C(NCCCl)NNc1c(Cl)cc(Cl)cc1Cl,0,0,-2,-9,-3
O=C(NCc1cccs1)C1CCN(S(=O)(=O)N2CCCC2)CC1,33*,4,-6,-1,11
COc1ccccc1N1CCN(C2CCCN(C(=O)CCC(=O)N(C)C)C2)CC1 (centres undefined),0,2,3,72,7
CCCCOC(=O)Nc1sc2c(c1C(=O)OC)CCC2,0,7,5,10,92*
C[C@@]12C(=O)Nc3cc(F)ccc3C(=O)N1C1c3cc(Br)ccc3OCC1C2c1ccccc1 (some centres undefined),x,-19,x,x,-5
O=S(=O)(N=C(Nc1ccccc1)C(F)(F)F)c1ccccc1,x,2,x,x,6
Cc1c(C(=O)NCCO)sc2nc3n(c(=O)c12)CCC3,-2,0,-1,31,10
CCCNc1nc(C)cc(-c2cc(C(=O)Nc3ccccc3)on2)n1,196*,x,2,x,x
COc1ccc2c(c1)OCC1C2N2C(=O)CN(Cc3ccc(C)cc3)C(=O)[C@@]2(C)C1c1ccccc1 (some centres undefined),x,2,x,x,-12
Cc1ccccc1Cc1c(C)nc2nc(SCC(=O)NCCCN3CCCCC3)nn2c1C,-2,1,x,58*,4
O=C(NN=Cc1ccsc1)c1ccc2c(c1)OCO2,x,-3,x,x,-5
CC(NC(=O)c1csc2ccccc12)C1CCCO1 (centres undefined),-1,1,13,8,0
O=C(NC(C(=O)N/N=C/c1cc([N+](=O)[O-])ccc1O)c1n[nH]c(=O)c2ccccc12)c1ccccc1 (centres undefined),82*,x,-13,1,x

# Screening data: PubChem BioAssay, several laboratories
